Test [1] addresses Peroxisome proliferator-activated receptor gamma (Homo sapiens) (UniProt P37231). As to the kind of experiment: OT_PPARg_PPARgSRC1_0480: Odyssey Thera (OT) 8-hour Protein-Complementation Assay for Peroxisome Proliferator-activated Receptor Gamma / SRC-1 Co-activator (AID 2283387).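 Also: nuclear to cytoplasmic split Venus YFP fluorescence ratio reporting PPARg SRC-1 interaction.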 The gist of the method:
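Read-out: 488 nm N/C fluorescence ratio from complemented Venus YFP fragments, ≥350 cells per image, gain-of-signal fitted against DMSO baseline. Fusions of PPARg/SRC-1 with IFP1/IFP2 expressed transiently in HEK293T; compounds applied 8 h.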

The target is the same in test [2]. As to the kind of experiment: OT_PPARg_PPARgSRC1_1440: Odyssey Thera (OT) 24-hour Protein-Complementation Assay for Peroxisome Proliferator-activated Receptor Gamma/ SRC-1 Co-activator (AID 2283388).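 Also: nuclear to cytoplasmic ratio of reconstituted Venus YFP fluorescence in fixed imaged cells.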 The gist of the method:
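Readout: nuclear-to-cytoplasmic 488 nm fluorescence ratio, ≥350 cells per image, 8 images per well, after 24 h compound exposure of HEK293T expressing PPARg/SRC-1 split-YFP fusions. Activity fitted in positive direction against DMSO.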

Test [3] is described as follows: CEETOX_H295R_11DCORT: CeeTox H295R High-throughput Steroidogenesis Assay for 11-Deoxycortisol (11DCORT) (AID 2283432; active = hit-call score of the fitted dose curve at least 0.9, where 1 is the maximum; inactive = score below 0.9;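 as to AC50: human adrenal H295R cells prestimulated with 10 µM forskolin for 48 h; 11-deoxycortisol secreted into the medium measured by LC-MS/MS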). Particulars: actives raise or lower the signal. The procedure, abridged:
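H295R cells; 10 uM forskolin prestim 48 h; compound in 0.1% DMSO 48 h; media extracted with MTBE; 11-deoxycortisol by LC-MS/MS, 7-point standard curve; gain/loss vs DMSO baseline; viability by MTT in same wells.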

Test [4] in a line: CEETOX_H295R_OHPREG: CeeTox H295R High-throughput Steroidogenesis Assay for OH-Pregnenolone (OHPREG) (AID 2283434; active = hit-call score of the fitted dose curve at least 0.9, where 1 is the maximum; inactive = score below 0.9). Particulars: actives raise or lower the signal. The procedure, abridged: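 Hormone levels in spent medium were measured by tandem mass spectrometry following liquid-liquid extraction. Cells (H295R) had been forskolin-stimulated (10 uM, 48 h) before a 48 h chemical exposure at 0.1% DMSO, with activity fitted in both directions against DMSO.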

Test [5] in a line: CEETOX_H295R_OHPROG: CeeTox H295R High-throughput Steroidogenesis Assay for OH-Progesterone (OHPROG) (AID 2283435; active = hit-call score of the fitted dose curve at least 0.9, where 1 is the maximum; inactive = score below 0.9;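 as to AC50: human adrenal H295R cells primed 48 h with 10 µM forskolin; 17alpha-hydroxyprogesterone secreted into medium measured by HPLC-MS/MS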). Particulars: actives raise or lower the signal. The procedure, abridged: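 Secreted 17alpha-hydroxyprogesterone is read by tandem MS from media of forskolin-primed H295R cells dosed with chemical for 48 h. Activity is fitted in both directions against DMSO baseline; cytotoxic concentrations are re-tested diluted.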

A short description of test [6]: CEETOX_H295R_ANDR: CeeTox H295R High-throughput Steroidogenesis Assay for Androstenedione (ANDR) (AID 2283436; active = hit-call score of the fitted dose curve at least 0.9, where 1 is the maximum; inactive = score below 0.9). Particulars: actives raise or lower the signal. Here is the method: CEETOX_H295R is a cell-based, multiplexed-readout assay that uses H295R, a human adrenal gland cell line, with measurements taken at 48 hours after chemical dosing in a 96-well plate.CEETOX_H295R_ANDR is one of 23 assay component(s) measured or calculated from the CEETOX_H295R assay. It is designed to make measurements of hormone induction, a form of inducible reporter, as detected with absorbance signals by HPLC-MS-MS technology.Data from the assay component CEETOX_H295R_ANDR was analyzed into 1 assay endpoint. This assay endpoint, CEETOX_H295R_ANDR, was analyzed with bidirectional fitting relative to DMSO as the negative control and baseline of activity. […] To generalize the intended target to other relatable targets, this assay endpoint is annotated to the steroid hormone intended target family, where the subfamily is androgens.
Cell culture and media preparation procedures were conducted in accordance with OECD Test No. 456 guidelines, with minor modifications. H295R cells (ATCC CRL-2128) were expanded for 5 passages and frozen in batches in liquid nitrogen. Prior to the steroidogenesis assay, H295R cells were thawed and passed at least 4 times. The maximum passage was 10. Cells were maintained in a 1:1 mixture of DMEM/F12 supplemented with 5ml/L ITS+ Premix (BD Bioscience) and 12.5 ml/L Nu-Serum (BD Bioscience). After seeding cells into 96-well plates at 50-60% confluency, cells were allowed to adhere overnight. […] Test chemicals were incubated for 48 hours, then the medium was removed and split into 2 vials containing approximately 75uL each, and stored at -80 C prior to hormone analysis. For steroid quantification, media samples were shipped to OpAns, LLC (Durham, NC) on dry ice, and samples were thawed to room temperature prior to liquid-liquid extraction. Steroid hormones were extracted from media samples using methyl tertbutyl ether (MTBE). An extra derivatization with dansyl chloride was included for estrogen (estrone and estradiol) detection only. Steroid hormones were separated by HPLC, eluted using a reverse phase C18 gradient with electrospray positive ionization, followed by quantification by tandem mass spectrometry (MS/MS). Data were acquired on a MassHunter Workstation Acquisition version B03.01 (Agilent Technologies, Inc.) and processed using MassHunter Quantitative Analysis for QQQ. Accuracy was determined for each hormone analyte from 3 standards to determine upper and lower limits of quantification (ULOQ and LLOQ, respectively) using a 7-point standard curve. Precision and accuracy of the extraction and quantification methods were calculated as the percent relative standard deviation (%RSD) of the spiked standards and percent spiked standard recovered, respectively. […] Test medium was removed following chemical exposure, and cell viability was evaluated in the same wells by MTT. MTT procedures were as follows: after removal of test medium, 500 uL of 0.5 mg/ml of 3-[4,5-dimethylthiazol-2-y]2,5-diphenyltetrazoliumbromide solution was added to the cells. Following a 4-hour incubation at 37 C and 5% CO2 to allow formazan-crystal formation, the MTT solution was removed and blue formazan salt crystals were solubilized using 500uL anhydrous isopropanol with shaking for 20 minutes. Absorbance was read at 570 and 650nm using a Packard Fusion microplate reader. Background correction of absorbance units was used to determine percent change relative to controls. […] When a test chemical reduced cell viability to 20% - 70%, the test chemical was diluted 10-fold and re-evaluated, but if cell viability was <20%, then the test chemical was diluted 100-fold and re-evaluated. Test chemical dilutions were made until cell viability was >/=70%. MTT assays were also conducted for duplicates of all concentrations of chemicals tested in concentration-response studies.

Test [7] in a line: CEETOX_H295R_CORTIC: CeeTox H295R High-throughput Steroidogenesis Assay for Corticosterone (CORTIC) (AID 2283437; active = hit-call score of the fitted dose curve at least 0.9, where 1 is the maximum; inactive = score below 0.9;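 also: corticosterone secreted into medium quantified by mass spectrometry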;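 as to AC50: human H295R adrenal cells prestimulated with forskolin before chemical exposure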). Conditions: actives raise or lower the signal. The procedure, abridged:
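Corticosterone secreted into medium is measured by reverse-phase HPLC with tandem MS following liquid-liquid extraction. Cells are forskolin-stimulated (10 uM, 48 h) before 48 h test exposure; activity fitted in both directions against DMSO.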

Test [8] is described as follows: CEETOX_H295R_CORTISOL: CeeTox H295R High-throughput Steroidogenesis Assay for Cortisol (AID 2283438; active = hit-call score of the fitted dose curve at least 0.9, where 1 is the maximum; inactive = score below 0.9;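 also: cortisol secreted into medium quantified by LC-MS/MS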). Conditions: actives raise or lower the signal. The procedure, abridged:
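Human adrenocortical H295R cells (passage ≤10) received test chemicals for 48 h after forskolin priming. Secreted cortisol was measured by LC-MS/MS.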

Test [9] can be described thus: CEETOX_H295R_DOC: CeeTox H295R High-throughput Steroidogenesis Assay for DOC (AID 2283439; active = hit-call score of the fitted dose curve at least 0.9, where 1 is the maximum; inactive = score below 0.9). Particulars: actives raise or lower the signal. The gist of the method: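 Secreted DOC was quantified from H295R media by HPLC-MS/MS after 48 h chemical exposure following 48 h forskolin (10 uM) prestimulation. Values were fitted in both directions relative to DMSO, the negative control and baseline.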

Test [10] can be described thus: CEETOX_H295R_ESTRADIOL: CeeTox H295R High-throughput Steroidogenesis Assay for Estradiol (AID 2283440; active = hit-call score of the fitted dose curve at least 0.9, where 1 is the maximum; inactive = score below 0.9;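 also: estradiol secreted into medium quantified by LC-MS/MS after dansyl derivatisation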). Particulars: actives raise or lower the signal. The gist of the method: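 H295R, 48 h forskolin (10 uM) prestim → 48 h compound, 0.1% DMSO final. Estradiol in medium: MTBE extraction, dansyl chloride derivatization, LC-MS/MS. Fit bidirectional vs DMSO baseline; MTT viability in same wells.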

Results filed as inconclusive are left out. The source made the active and inactive calls. The calls were made as follows, unless noted: active = hit-call score of the fitted dose curve at least 0.9, where 1 is the maximum; inconclusive = response in the unintended direction; inactive = score below 0.9.

Consider 33 molecules from PubChem BioAssay (EPA / NIEHS).

Chain of Peroxisome proliferator-activated receptor gamma (Homo sapiens) (P37231 whole entry, looked up, the tested form may be a part): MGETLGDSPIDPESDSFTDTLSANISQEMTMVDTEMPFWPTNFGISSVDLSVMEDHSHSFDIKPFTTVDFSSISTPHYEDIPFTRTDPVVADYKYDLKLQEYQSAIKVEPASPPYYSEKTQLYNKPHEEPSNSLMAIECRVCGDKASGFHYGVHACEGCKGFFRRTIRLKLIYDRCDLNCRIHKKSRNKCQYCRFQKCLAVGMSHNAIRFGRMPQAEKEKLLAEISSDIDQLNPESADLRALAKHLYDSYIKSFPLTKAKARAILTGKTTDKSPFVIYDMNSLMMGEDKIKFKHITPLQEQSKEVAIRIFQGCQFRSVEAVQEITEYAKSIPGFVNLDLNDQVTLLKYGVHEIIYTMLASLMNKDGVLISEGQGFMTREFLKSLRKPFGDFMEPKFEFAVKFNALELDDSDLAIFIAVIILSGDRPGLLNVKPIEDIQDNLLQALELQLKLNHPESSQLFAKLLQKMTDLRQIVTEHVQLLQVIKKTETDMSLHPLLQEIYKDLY

Regarding `CCc1ccccc1O`, the call in test [1] and in test [2] was inactive.

Turning to `CC(C)[C@@H]1CC[C@@H](C)C[C@H]1O`, the outcome in [1] and in test [2] was inactive.

`NS(=O)(=O)O`: the result in [1] and in [2] was inactive.

`O=S(=O)(O)c1ccccc1`: the molecule was called inactive in test [1] and in [2].

Consider `CCCCCCCCCC=CCC1CC(=O)OC1=O` (stereo unspecified), for which the result in test [1] and in test [2] was inactive.

Regarding `Cc1ccc(C)c(S(=O)(=O)O)c1`, the call in test [1] and in test [2] was inactive.

As for `CC(=O)Nc1ccc(O)cc1`, the molecule was called inactive in test [1] and in test [2].

Regarding `O=C(O)C(=O)O`, the call in [1] and in test [2] was inactive.

In the case of `Cc1cc(C(C)(C)C)c(O)c(C(C)(C)C)c1`, the result in [1] and in [2] was inactive.

Regarding `CN(Cc1cnc2nc(N)nc(N)c2n1)c1ccc(C(=O)N[C@@H](CCC(=O)O)C(=O)O)cc1`, the molecule was classed as inactive in test [1] and in [2].

For `Cc1cc(C(=C2C=CC(=Nc3ccc(S(=O)(=O)O)cc3)C=C2)c2ccc(Nc3ccc(S(=O)(=O)O)cc3)cc2)cc(S(=O)(=O)O)c1N`, the result in [1] and in [2] was inactive.

On to `CCCCC(CC)C(=O)O` (stereo unspecified), for which the molecule was classed as inactive in test [1] and in test [2].

As for `NCc1cccc(CN)c1`, the molecule was classed as inactive in test [1] and in test [2].

For `C=CC(C)(CCC=C(C)C)OC(C)=O` (stereo unspecified), the outcome in test [1] and in test [2] was inactive.

Take `OCC(CO)(CBr)CBr`: the molecule was called inactive in [1] and in [2].

Turning to `CCC(C)c1ccccc1O` (stereo unspecified), the molecule was called inactive in [1] and in test [2].

With `CC(C)c1c(C(=O)Nc2ccccc2)c(-c2ccccc2)c(-c2ccc(F)cc2)n1CC[C@@H](O)C[C@@H](O)CC(=O)O`, the molecule was called inactive in [1] and in test [2].

As to `O=C(O)c1cccc(C(=O)O)n1`, the outcome in test [1] and in test [2] was inactive.

Turning to `CCCCCCc1ccc(N)cc1`, the result in [1] and in test [2] was inactive.

On to `CCCCCCC(C)(C)C(=O)O`, for which the call in test [1] and in [2] was inactive.

Consider `NC(=NCCCCCCN=C(N)/N=C(\N)Nc1ccc(Cl)cc1)/N=C(\N)Nc1ccc(Cl)cc1`, for which the result in [1] and in test [2] was inactive.

For `O=C1NS(=O)(=O)c2ccccc21`, the call in [1] and in test [2] was inactive.

Consider `NCCN`, for which the call in [1] and in test [2] was inactive.

For the molecule `CCCCc1ccc2ccccc2c1S(=O)(=O)O`, the outcome in [1] and in [2] was inactive.

For `CCCCc1oc2ccccc2c1C(=O)c1cc(I)c(OCCN(CC)CC)c(I)c1`, the molecule was called inactive in test [1] and in test [2].

Consider `Cc1cc(Cc2cc(C)cc(C(C)(C)C)c2O)c(O)c(C(C)(C)C)c1`, for which the molecule was classed as inactive in test [2].

For `CC(C)(c1ccc(Oc2ccc(N)cc2)cc1)c1ccc(Oc2ccc(N)cc2)cc1`, the half-maximal activity concentration (AC50) was 249 nM (active) in [3]; 36.1 nM (active) in test [4]; 235 nM (active) in test [5]; 234 nM (active) in test [6]; 229 nM (active) in [7]; 401 nM (active) in test [8]. For the same molecule, the AC50 in [9] was 200 nM (active). Besides, the molecule was called inactive in [10].

As for `O=C(CCCN1CCC(O)(c2ccc(Cl)cc2)CC1)c1ccc(F)cc1`, the molecule was called inactive in test [1], in [2], in test [7], in test [8] and in test [9].

With `CCCCCCCCCCCC(=O)O`, the outcome in test [1] and in test [2] was inactive.

Take `CCCCCCCCCCCCOC(=O)c1cc(O)c(O)c(O)c1`: the call in test [1] and in [2] was inactive.

With `CCCCCCCCCCCC`, the molecule was called inactive in [1] and in test [2].

For `CCCCCC(C)OC(=O)COc1ccc(Cl)c2cccnc12` (stereo unspecified), the molecule was classed as inactive in [1], in test [2], in [4], in [5], in [7] and in test [9]. For the same molecule, the AC50 in test [3] is 18700 nM (active); in [8], 34900 nM (active).

With `O=C(NCc1ncc(C(F)(F)F)cc1Cl)c1c(Cl)cccc1Cl`, the molecule was classed as inactive in test [3], in test [4], in test [6], in [7], in test [8] and in test [9]. The result in test [10] was inactive. Besides, the concentration at half-maximal activity (AC50) in test [5] is 7420 nM (active).

What is called AC50 is the midpoint of the concentration-response curve, whichever way the signal moves.
